CYP2C19 activ = increases human CYP2C19 enzyme activity; activation factor at 5 µM; AID 1025; recombinant CYP2C19, luciferin-H EGE luminescence; hits give high values; 0 = fully inhibited enzyme, 1 = untreated enzyme; P33261; 96,000 tested, under 10 active;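 active = activation factor of at least 2 at 5 µM in the primary screen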
Target sequence (P33261 whole entry, looked up): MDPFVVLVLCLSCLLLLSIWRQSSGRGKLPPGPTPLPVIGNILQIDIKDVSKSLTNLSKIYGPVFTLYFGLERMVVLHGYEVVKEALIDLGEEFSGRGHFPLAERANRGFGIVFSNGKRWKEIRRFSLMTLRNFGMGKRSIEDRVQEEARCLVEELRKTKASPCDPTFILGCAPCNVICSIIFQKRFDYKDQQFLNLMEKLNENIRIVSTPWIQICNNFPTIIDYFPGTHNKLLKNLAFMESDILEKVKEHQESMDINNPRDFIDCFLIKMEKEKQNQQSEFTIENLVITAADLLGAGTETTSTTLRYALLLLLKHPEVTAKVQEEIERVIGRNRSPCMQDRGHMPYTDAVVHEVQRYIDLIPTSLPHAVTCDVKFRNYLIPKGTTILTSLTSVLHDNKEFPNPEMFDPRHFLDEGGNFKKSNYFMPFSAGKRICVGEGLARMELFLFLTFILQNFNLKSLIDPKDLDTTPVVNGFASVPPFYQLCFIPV
CYP2C9 act = increases human cytochrome P450 2C9 activity | activation factor at 5 µM | P11712 | recombinant CYP2C9, luciferin-H conversion, luminescence; hits give high values; factor 1 = untreated enzyme, 0 = blocked | AID 1024 | actives 1.4% (n = 96,000);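 active = activation factor of 2 or more for CYP2C9 at a 5 µM dose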
CYP2C19 inhib = blocks human cytochrome P450 2C19; P33261; CYP2C19 Supersomes, luciferin-H EGE luminescence, 30 min; inhibition, % at 5 µM; actives 21% (n = 96,000);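 active = CYP2C19 inhibition above a set limit at 5 µM in the primary screen, cut at about 50% in these data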
CYP2C9 inhib = inhibitors of human CYP2C9. P11712. CYP2C9 Supersomes, luciferin-H conversion, luminescence. inhibition, % at 5 µM. actives 20% (n = 96,000). AID 777;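 active = blocking of liver enzyme CYP2C9 beyond about 50% at 5 µM, limit read from the data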
PostGolgi yeast = growth inhibition of a yeast mutant, post-Golgi transport screen | post-Golgi transport phenotypic cell assay | actives 0.9% (n = 98,000) | inhibition, % at 10 µM | AID 739;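 also: yeast cells grown in 1536-well plates; yeast grown about 18 h at 30C before absorbance read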
PostGolgi ctrl = inhibits growth of the yeast control strain. efflux-deficient yeast background strain, growth absorbance A615, 16 h. inhibition, % at 10 µM. actives 5% (n = 98,000)
Hits are given with their value; 0 = inactive; - = not tested or not shown. Sampled rows, rich in hits. Any-hit rate of the full collection: about 32%. Rule as the data show it, unless noted: active = inhibition above about 30%; inactive = the rest.

SMILES	CYP2C19 activ	CYP2C9 act	CYP2C19 inhib	CYP2C9 inhib	PostGolgi yeast	PostGolgi ctrl
COc1ccc(C2(CNC(=O)c3ccc(Br)o3)CCOCC2)cc1	0	0	0	0	0	0
COc1ccc(C)cc1NC(=O)CCC(=O)Nc1ccc2nc(N3CCN(C)CC3)cc(C)c2c1	0	0	0	0	0	0
CCOc1ccc2nc(SCC(=O)Nc3ccc4c(c3)OCCO4)[nH]c2c1	0	0	61	91	0	0
O=C1CC(c2cccc(Cl)c2)Cc2nc(N3CCOCC3)ncc21 (stereo not given)	0	0	72	59	0	0
O=S(=O)(NCCc1cn2ccccc2n1)c1cccs1	0	0	0	0	0	0
N#CC1=C2SCN(c3ccccc3)CN2C(=O)CC1c1ccccc1Cl (stereo not given)	0	0	0	61	0	0
COc1ccc(CCN(Cc2nc(-c3ccccc3)no2)Cc2nc(-c3ccccc3)no2)cc1OC	0	0	53.7	86.1	0	0
COc1ccc2c(c1)S/C(=C\C(=O)c1ccncc1)N2C	0	0	73	62	51	86
Cc1nc2ccccc2n1C(=O)c1cc(-c2ccc(Br)cc2)nc2ccccc12	0	0	0	78.8	0	0
O=c1c([N+](=O)[O-])c(N2CCCCC2)c2ccccc2n1-c1ccccc1	0	0	0	0	0	0
COC(=O)c1ccc2c(=O)n(Cc3ccco3)c(SCC(=O)Nc3ccccc3Cl)nc2c1	0	0	0	88	0	0
O=C(CCCOc1ccccc1)Nc1ccc(S(=O)(=O)N2CCOCC2)cc1	0	0	55	70	0	0
COc1ccc(C2C(C(=O)N3CCN(c4ccccc4)CC3)c3ccccc3C(=O)N2C)cc1OC (stereo not given)	0	0	0	73	0	0
Cc1cccc(-n2c(CCN3C(=O)c4ccccc4C3=O)nc3ccccc3c2=O)n1	0	0	0	0	0	0
O=C(CN1C(=O)c2ccccc2C1=O)NCc1ccncc1	0	0	0	0	0	0
COc1ccc(N=C2C(=Nc3ccc(OC)cc3)N(c3ccc(OC)cc3)C(=S)N2C)cc1	0	0	68.1	52.6	0	0
Cn1c(N)c(C(=O)COC(=O)C2=COCCO2)c(=O)n(C)c1=O	0	0	0	0	0	0
CCOC(=O)c1ccccc1NCN1C(=O)CSC1=O	0	0	0	0	0	0
Cc1ccccc1NS(=O)(=O)c1cc(C(=O)N2CCc3ccccc3C2)ccc1C	0	0	54	67	0	0
O=S(=O)(Nc1ccc(Cc2ccncc2)cc1)N1CCCC1	0	0	100	97	0	0
O=c1c(-c2nc3ccccc3o2)c2oc3ccccc3n2c2ccccc12	0	0	0	0	0	0
COc1ccc(CCNS(=O)(=O)c2ccccc2)cc1OC	0	0	0	0	0	0
COc1ccc(CN(C#N)c2nc(SC)nc(N(C)C)n2)cc1	0	0	89	0	0	41
CC1=C(C(=O)NCc2ccc3c(c2)OCO3)C2(CCC(C)CC2)OC1=O (stereo not given)	0	0	66	85	0	0
Cc1cc(NC(=O)Cc2c(F)cccc2Cl)no1	0	0	0	0	0	0
SMILES	CYP2C19 activ	CYP2C9 act	CYP2C19 inhib	CYP2C9 inhib	PostGolgi yeast	PostGolgi ctrl
Cc1ccc2c(c1)nnn2C1CCN(S(=O)(=O)c2ccc(C(=O)N3C(C)CCCC3C)cc2)CC1 (stereo not given)	0	0	77	0	0	0
COc1ccc(COC(=O)N/N=C(\C)CC(=O)Nc2c(C)cc(C)cc2C)cc1	0	0	0	0	0	0
COc1ccc(C(=O)N2CCCC(C(=O)N3CCCCCC3)C2)cc1 (stereo not given)	0	0	0	0	0	0
CCC(C)NC(=O)CN(c1ccc2c(c1)OCO2)S(=O)(=O)c1c(C)n[nH]c1C (stereo not given)	0	0	76	52	0	0
CCC(c1nnnn1C(C)(C)CC)N(CCN1CCOCC1)Cc1cc2cc(C)ccc2[nH]c1=O (stereo not given)	0	0	81.9	0	0	0
CCOC(=O)C1C(=O)CC(C)(O)C(C(=O)OCC)C1/C=C/c1ccccc1 (stereo not given)	0	0	0	0	0	0
O=S(=O)(NCCc1csc(-c2ccccc2)n1)c1ccc2c(c1)OCCO2	0	0	89.2	0	0	0
Clc1cccc(-c2nn3c(-c4ccncc4)nnc3s2)c1	0	0	55	0	-	-
O=C(CSc1nnc2scc(-c3ccccc3)n12)Nc1nsc(-c2ccccc2)n1	0	0	0	0	0	0
Cc1ccc(S(=O)(=O)NC2=NCN(CCOC(=O)c3ccc([N+](=O)[O-])cc3)CN2)cc1	0	0	0	0	0	0
Cc1ccccc1N(CC(=O)NCc1ccncc1)S(C)(=O)=O	0	0	97	86	0	0

Screening results as filed in PubChem BioAssay.
